Assay outcomes (PubChem BioAssay)
Shn3 inh set2 – reduction of Shn3 3'UTR firefly luciferase signal, primary screen, Schnurri-3 inhibitor project, cell-based, Clone20 osteoblasts, set 2 | Clone20 osteoblast Shn3 3'UTR firefly luciferase, 24 h | inhibition, % at 12.5 µM | hit rate 0.52% among 360,000 | AID 588674, 2011;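 active = mean inhibition of at least 75% with every replicate also reaching 75%; inconclusive = mean inhibition at least 75% but some replicate below; inactive = mean inhibition below 75%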;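 also: 0% = median of neutral control wells and 100% = pilot-screen positive control compound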
LGR2 antag – inhibitors of bursicon-induced LGR2 CRE-luciferase signal, primary screen, cell-based, HEK293, CRE-luciferase reporter, bursicon stimulation | bursicon-stimulated, 4 h | inhibition, % at 9.99 µM | hit rate 0.35% among 380,000 | AID 720647, 2013;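 active = drop in luminescence signal, shown as inhibition above about 50% in the replicate tests, limit read from the data, passing the limit was not always enough; inconclusive = probably only some replicates passing the limit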;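 also: agonist challenge used bursicon conditioned medium at about half maximal strength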
PAX8 reporter – inhibitors of PAX8-driven TPO luciferase reporter, primary screen, RMG-I cells, single concentration. SteadyGlo, 24 h. AID 652154, 2013. inhibition, % at 12.6 µM. hit rate 1.2% among 360,000;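 active = mean replicate inhibition at least 60% with every replicate also reaching 60%; inconclusive = only one of the two criteria is met; inactive = mean below 60% and not all replicates reaching 60%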;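 also: luciferase light reporting Pax8 driven TPO promoter activity; plate controls were median of neutral control wells for no effect and mitoxantrone controls for full effect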
EWS-Fli block – EWS/Fli-driven NR0B1 reporter inhibitors, primary screen, A673 cells, NR0B1 luciferase, luminescence, MLPCN library | viability-normalised | inhibition, % at 12.6 µM | hit rate 0.67% among 350,000;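 active = mean inhibition of at least 50% after viability correction, with every replicate also passing that limit; inconclusive = mean reaches 50% but only one of two replicates passes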;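 also: firefly luciferase signal divided by Alamar Blue viability fluorescence both relative to DMSO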
MITF TRPM1 inh – inhibitors of MITF-dependent TRPM1 promoter reporter, primary screen, cell-based, SK-MEL-5, single point, luciferase | SK-MEL-5 TRPM1 promoter luciferase, 24 h | inhibition, % at 12.5 µM | hit rate 0.83% among 330,000;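 active = mean inhibition across replicates of 60% or more, whatever share of single replicates reaches that level; inconclusive = some that reach 60%, reason not given; inactive = mean inhibition across replicates below 60%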
EBV LMP1 NFkB – EBV LMP1-driven NF-kappaB luciferase reporter inhibitors, primary screen, cell-based, luminescence, single point; LMP1-induced NF-kappaB luciferase reporter cells; inhibition, % at 12.5 µM; AID 504558, 2011; hit rate 0.69% among 350,000; in the data active = inhibition above about 41%; inconclusive = no clear call, values can overlap the other calls;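 also: 0% = neutral control wells and 100% = reference inhibitor control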
An asterisk follows results filed as active; ? = inconclusive; . = not tested or not shown. Only some compounds are listed: those with a hit (about 2.2% of all), similar ones and a draw of the others.

SMILES	Shn3 inh set2	LGR2 antag	PAX8 reporter	EWS-Fli block	MITF TRPM1 inh	EBV LMP1 NFkB
COc1ccc(C(=O)N/C(=C\c2ccc3c(c2)OCO3)C(=O)N2CCOCC2)cc1	-8	14	-12	-4	1	49*
COc1ccc(CCNC(=O)c2nnn(-c3ccc4c(c3)OCCO4)c2N)cc1OC	47	.	.	.	41	50*
O=S(=O)(Nc1nc(CN2CCOCC2)nc2sc3c(c12)CCCC3)c1cc(F)ccc1F	0	.	4	.	5	10
COc1ccccc1C#Cc1ccc([C@@H]2[C@@H](C#N)N(C(=O)C3CCCCC3)[C@H]2CO)cc1	.	.	89*	0	.	.
O=c1[nH]c(CN2CCN(c3ccc(O)cc3)CC2)nc2scc(-c3ccc(Cl)cc3)c12	-15	-15	?	60*	43	15
CNc1cncc(-c2cc(C)c(O)c(C)c2)n1	-33	-22	-15	52*	.	.
COc1cc2c(cc1OC)CN(C(=O)[C@H]1[C@@H]3C(=O)O[C@@H](c4ccccc4)[C@@H](c4ccccc4)N3[C@@H](c3ccccc3OCCO)[C@]13C(=O)Nc1ccccc13)CC2	.	.	41	13	.	.
O=C(N[C@H]1CC[C@H](CCNS(=O)(=O)Cc2ccccc2)O[C@H]1CO)c1cnccn1	.	8	-5	5	.	.
Cc1cc(N/N=C/c2cccc(Cl)c2)nc(NCc2ccccc2)n1	2	-24	34	.	-34	-19
CO[C@H]1CN(C)C(=O)c2cc(NC(=O)C3CCCCC3)ccc2OC[C@@H](C)NC[C@@H]1C	.	5	-2	3	.	.
S=C1SCN(Cc2ccccc2)CN1Cc1ccco1	-10	-2	3	1	.	42*
CC=Cc1ccc2n(c1=O)C[C@H]1[C@H](CO)[C@@H](C(=O)NCCC)[C@@H]2N1CC1CCCC1 (mixture of isomers)	.	0	.	-1	.	.
COc1cccc(C(=O)Nc2ccc3c(c2)C(=O)N(C)C[C@@H](OC)[C@@H](C)CN[C@H](C)CO3)c1	.	2	.	-2	.	.
COc1ccc(C(C(=O)NC2CCCCC2)N(C(=O)CCl)c2ccc(C)cc2)cc1 (stereo unspecified)	3	.	111*	48	82*	47*
C[C@H](CO)N1C[C@H](C)[C@H](CN(C)C(=O)NC2CCCCC2)Oc2ncc(C#Cc3cccc(F)c3)cc2C1=O	.	0	10	-19	.	.
COc1ccc(S(=O)(=O)N2CCCCN3[C@@H](CO)[C@H](c4ccc(C#CC(C)C)cc4)[C@@H]3C2)cc1	.	10	74*	27	.	.
COc1cc(C(C)=O)ccc1OCC(O)Cn1nc(C)c(Br)c1C (stereo unspecified)	7	-13	-27	-5	-6	62*
C[C@@H]1CN([C@@H](C)CO)C(=O)c2cc(-c3ccccc3)cnc2O[C@H]1CN(C)C(=O)c1ccccn1	.	-7	.	1	.	.
CCCSc1cc(NCCOC(C)=O)c([N+](=O)[O-])c2nonc12	4	11	16	-13	4	11
CC(C)Oc1ccccc1NC(=O)CSc1nc2ccccc2c(=O)n1C	67	11	11	9	7	10
COc1c(Br)cc(Br)cc1/C=N/NC(=O)c1cccnc1	-1	9	13	44	28	-7
C[C@@H]1CCCCO[C@@H](CN(C)S(=O)(=O)c2ccccc2)[C@H](C)CN([C@H](C)CO)C(=O)c2cc(NS(=O)(=O)c3ccc(Cl)cc3)ccc2O1	.	23	66*	8	.	.
O=C1C(F)=CC(COC(c2ccccc2)(c2ccccc2)c2ccccc2)OC1n1cc(F)c(=O)[nH]c1=O (stereo unspecified)	98*	27*	18	69*	114*	-3
Cc1ccc(S(=O)(=O)Nc2ccc3c(c2)C(=O)N([C@@H](C)CO)C[C@@H](C)[C@H](CN(C)S(=O)(=O)c2ccc(F)cc2)OCCCC[C@H](C)O3)cc1	.	36	-19	1	.	.
CN(C)C(=O)C[C@@H]1CC[C@@H]2[C@H](COc3ccc(NC(=O)C4CCC4)cc3C(=O)N2C)O1	.	-1	.	-3	.	.
CCN(CC)c1ccc2nc3ccc(N)cc3[n+](-c3ccccc3)c2c1	90*	59*	.	28	93*	53*
